Screening results from PubChem.
Most compounds without a hit are left out; they make up all but 11% or so of the library.
Pf growth 48h: P. falciparum growth inhibition at 48 hours (one generation). P. falciparum luciferase growth in erythrocytes, 48 h. Potency, µM (series often up to 28.7 µM), without a hit: at the highest dose activity change, negative = inhibition, most hits filed as inhibitors. actives 5.9% (n = 310,000)
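Read-out is firefly luciferase luminescence from an integrated reporter in P. falciparum, so falling signal marks reduced parasite growth. Infected erythrocytes were at 2% hematocrit and 0.1% parasitemia (final) in Albumax-supplemented RPMI 1640.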
HCV inhibitor: HCV inhibition; Huh7.5.1 HCVcc-Cre infection, luciferase reporter, 44 h; Potency, µM (top dose mostly 41.8 µM), without a hit: at the top dose activity change, negative = inhibition, usual class: inhibitors; actives 3.4% (n = 340,000); AID 651820
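Cells seeded at 1,000/well and cultured 4 h, then compounds added followed by HCVcc-Cre virus (~0.5 moi). After 44 h further culture, luciferase substrate was added, plates held 15 min at room temperature, and luminescence read for 15 sec.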
Pf growth 96h: inhibits malaria parasite growth, 96 h; P. falciparum luciferase reporter growth, 96 h; Potency, µM (highest dose often 28.7 µM), without a hit: at the highest dose activity change, negative = inhibition, most hits filed as inhibitors; actives 6.9% (n = 320,000)
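Compounds incubated with erythrocytes infected by luciferase-expressing P. falciparum (2% hematocrit, 0.05% parasitemia final) for 96 hours, 37 C in 5% CO2. Growth inhibition scored as decreased luciferase luminescence.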
AMA1 RON2 block: inhibitors of Plasmodium falciparum AMA1-RON2 interaction; Potency, µM (series often up to 58.2 µM), for inactives: top-dose activity change, negative = inhibition, actives largely listed as inhibitors; actives 0.2% (n = 360,000); AID 720542; AlphaScreen AMA1-biotinylated RON2 peptide binding;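 further: 0% = vehicle wells and -100% = peptide control; nearly all actives have a fitted effect of over 45% in size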
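AMA1 (3D7) with his tag at 25 nM final met compounds first, then biotinylated RON2 peptide at 25 nM; detection used donor plus acceptor beads, 10 µg/mL apiece, read by AlphaScreen after 30 min at room temperature.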
An asterisk follows results filed as active; ? = inconclusive; . = no result shown; ! = a repeat was not active; [ ] = dose if it differs, or a comment. The call rests on the fitted dose curve; in most records, active means well fitted curve in the direction sought with a large enough effect; inconclusive means small, poorly fitted or top-dose-only effect, or another doubt; inactive means no such curve, though single readings can be large; an effect the other way counts as inactive or inconclusive. Unless noted, on the % scale 0 is the no-effect control and ±100 the full control effect; potency means the concentration at half of the fitted maximal effect.

SMILES	Pf growth 48h	HCV inhibitor	Pf growth 96h	AMA1 RON2 block
CCn1c(SCC(=O)N(C(C)C)C(C)C)nnc1-c1cc2ccccc2cc1O	1.9µM*	?	84%	-14%
C=CCNC(=O)/C(C#N)=C/c1c(N2CCN(c3cccc(Cl)c3)CC2)nc2c(C)cccn2c1=O	8.3µM*	5%	?	-26%
COC(=O)[C@@H]1C[C@@]2(O)[C@@H](O)[C@@H](O)[C@@H](O)C[C@H]2N1Cc1cc(OC)cc(OC)c1	40%	0.5µM*	27%	18%
CC(C)C[C@@H](CN1CCCC1CN1C(=S)NC[C@@H]1Cc1ccc(O)cc1)N1C[C@H](Cc2ccc(O)cc2)N(CCc2ccccc2)C1=S (stereo partly specified)	.	-52%	.	8%
CCc1ccc(NS(=O)(=O)c2cccc3nonc23)cc1	-7%	22%	1%	-8%
O=C(Cn1c(=O)n(Cc2ccco2)c(=O)c2c3c(sc21)CCCCC3)Nc1ccccc1	?	-18%	12µM*	-23%
COc1ccc(OC)c(S(=O)(=O)N2CCN(c3ccc(F)cc3)CC2)c1	-11%	-6%	0%	25%
OCCC1CN(Cc2cnc(-c3ccccc3)s2)CCN1Cc1ccccc1 (stereo unspecified)	-22%	?	12µM*	-11%
Cc1cccc(COc2coc(CN3CCN(C(=O)c4ccco4)CC3)cc2=O)c1	?	-9%	12µM*	0%
COc1ccc(C2CC(=O)C(C=NCCO)=C(O)C2)cc1 (stereo unspecified)	71%	9%	34%	20%
CCOc1ccc(N(C)S(=O)(=O)c2ccc3[nH]cc(C(=O)NCC4CCCO4)c(=O)c3c2)cc1 (stereo unspecified)	13µM*	0%	?	-2%
CC(NC(=O)c1ccncc1)C(c1cccs1)N1CCOCC1 (stereo unspecified)	9%	10%	-6%	-1%
O=C(c1cccs1)N1C[C@@H](O)[C@H](n2cc(-c3ccc(F)cc3)nn2)C[C@@H]1c1ccccc1	.	.	.	-1%
COC(=O)c1ccc(C23CC4(C2)[C@H](CN(Cc2ccc(-c5ccccc5)cc2)[C@@H]4c2ccccc2)C3c2ccc(C(F)(F)F)cc2)cc1 (stereo partly specified)	?	3%[8.37 µM]	?	0%
O=[N+]([O-])c1nn(-c2ccc3c(c2)OCCO3)n(O)c1=NC1CCCC1	.	2.8µM*	0%	-4%
C[C@@H]1CCC[C@H](C)N1Cc1nc(Cc2ccccc2Cl)no1	8%	-3%	21%	-15%
COc1cc2[nH]c3c(N4CCN(c5ccc(Cl)cc5)CC4)ncnc3c2cc1OC	4.1µM*	?	?	-13%
Cc1cc(Nc2cccc(C(=O)O)c2)n2ncnc2n1	23%	29%	-10%	-8%
O=C(NCc1ccc(F)cc1)C1CCN(S(=O)(=O)c2ccc(Br)s2)CC1	9.3µM*	?	?	2%
Cc1nc(-c2cc(-c3nc(-c4ccc(C(F)(F)F)cc4)no3)no2)cs1	0.66µM*	20%	3%	-3%
COC(=O)C1=C(C)N(CCc2ccc(OC)c(OC)c2)C(=O)/C1=C\c1ccc(O)cc1	12µM*	-1%	-3%	-15%
COC(=O)C1=CN(c2ccc(OC)cc2OC)C(N)=C(C#N)C1c1cccc([N+](=O)[O-])c1 (stereo unspecified)	.	.	.	1%
O=C(Nc1cc(Br)c(O)c(Br)c1)c1cccc(NC(=O)c2ccco2)c1	?	2%	7.4µM*	-8%
C=CCn1c(=O)c2ccccc2n2c(SC(C)C(N)=O)nnc12 (stereo unspecified)	30%	-7%	16%	-7%
CCOC(=O)CSc1nc(C(C)C)nc2ccccc12	0%	-20%	13µM*	8%
SMILES	Pf growth 48h	HCV inhibitor	Pf growth 96h	AMA1 RON2 block
NC(=O)CNc1n[nH]c(=S)[nH]c1=O	11%	11%	0%	4%
COc1cccc2[nH]c3c(N4CCN(Cc5ccc6c(c5)OCO6)CC4)ncnc3c12	?	.	10%	.
COc1ccc(NC(=O)CSc2ccccc2)cc1S(=O)(=O)N1CCOCC1	-14%	-12%	12µM*	-7%
COCCCN1CC(=O)N2C(c3ccc(C)cc3)c3[nH]c4ccccc4c3C[C@H]2C1=O (stereo partly specified)	?	9%	?	-20%
CCOc1ccc(C(C)NC(=S)NC2CCCCC2)cc1 (stereo unspecified)	?	?	?	8%
Cc1cccc(OCC(O)CN2CC3(C)CC2CC(C)(C)C3)c1 (stereo unspecified)	-21%	0%	?	?
Cc1ccc(C(=O)Nc2ccc3c(c2)C(=O)N(C)C3=O)c(C)c1	12%	12%	25%	9%
O=C(CN1C(=O)CSc2ccc(S(=O)(=O)N3CCCCCC3)cc21)NCCc1ccccc1	.	?	.	-4%
COc1ccccc1CNC(=S)NCc1ccc(Cl)cc1	?	-20%	-18%	0%
COc1ccc2ccccc2c1CN1CCN(C(=O)c2ccccc2)CC1	?	?	78%	-25%
CN(CCCCCCCCC(=O)/C=N/O)Cc1ccccc1	.	10%	2.6µM*	-1%
COC(=O)c1ccc(S(=O)(=O)N2CCCN(Cc3ccc(F)cc3)CC2)n1C	-3%	11µM*	16%	-3%
O=C(CCNS(=O)(=O)c1ccccc1)NCC1CCCCC1	29%	?	69%	-2%
O=C1NC(Cc2ccc(O)cc2)c2nc3ccc(Cl)cc3c(=O)n2-c2ccc(Cl)cc21 (stereo unspecified)	.	12%	.	.
CC(=O)N1c2ccc(S(=O)(=O)N3CCCC(C(=O)N4CCCC(C)C4)C3)cc2CC1C (stereo unspecified)	?	?	?	8%
O=C1c2oc3ccc(Cl)cc3c(=O)c2C(c2cccc(Br)c2)N1CCO (stereo unspecified)	12µM*	?	1%[5.75 µM]	0%
COCCNC(=O)Cn1nc(-c2ccc(C)cc2)c2ccccc2c1=O	29%	2%	7%	-7%
Nc1nn(S(=O)(=O)c2ccccc2)cc1-c1cccc([N+](=O)[O-])c1	10µM*	?	20%	-14%
Cc1ccc(S(=O)(=O)N(c2cccc(C(F)(F)F)c2)C2C=CS(=O)(=O)C2)cc1 (stereo unspecified)	.	10µM*	17µM*	0%
O=C(CN1C(=O)CCS(=O)(=O)c2ccccc21)Nc1ccc(Cl)cc1	16%	0%	?	-6%
CCN(CC(=O)NCc1ccc(F)cc1)C(=O)c1cccc(S(=O)(=O)N(C)c2ccc(OC)cc2)c1	.	?	.	-7%
CCOC(=O)C1=C(c2ccccc2)NC(N)=NC1c1ccc(OCc2ccc(C(=O)OC)cc2)cc1 (stereo unspecified)	4.7µM*	?	7.4µM*	-16%
CC(C)[C@H](NC(=O)c1ccccc1F)C(=O)NCc1ccc(S(N)(=O)=O)cc1	5%	-12%	-2%	-1%
O=C(NCC1CCCO1)C(c1ccc(F)cc1)N(CCCN1CCOCC1)C(=O)c1ccc(-c2ccccc2)[nH]1 (stereo unspecified)	13µM*	4%	9%	-14%
CCN(CC(=O)Nc1cc(Cl)ccc1C)C(=O)CCOc1ccccc1C	?	-7%	-24%	7%
COc1ccc(C2=C(C=C(C#N)C#N)C(c3ccccc3C)c3ccccc3O2)cc1OC (stereo unspecified)	9.3µM*	?	?	-17%
